An excerpt weighted towards active compounds, which were near 3.6% of everything screened.
Wnt act: activates Wnt/beta-catenin signaling in a reporter cell assay | activator, plate reader | activation, % at 9.35 µM | 1.2% of 300,000 active; in the data active = activation above about 30%, passing the limit was not always enough;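 also: 0% = neutral control wells and 100% = positive control wells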
esBAF inh: inhibitors of esBAF chromatin remodeling in mouse ES cells; Bmi1-luciferase knock-in reporter, 24 h; 100% = twice the neutral-well signal; reporter increase, % at 12.5 µM; 2% of 350,000 active; AID 602393; in the data active = activation above about 40%;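 also: 0% = median of the plate's neutral control wells and 100% = double that signal; a rise in the Bmi1 reporter signal indicates esBAF inhibition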
APOBEC3A inh: blocks human APOBEC3A ssDNA deamination | P31941 | recombinant A3A, FAM/TAMRA ssDNA deamination fluorescence | inhibition, % at 20 µM | 0.41% of 330,000 active | AID 493011;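 active = at least 40% inhibition at 20 µM here, with at most 30% in a related deaminase screen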;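 also: plate controls were A3A with DMSO for no effect and wells lacking A3A enzyme for full effect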
Target sequence (P31941 whole entry, looked up): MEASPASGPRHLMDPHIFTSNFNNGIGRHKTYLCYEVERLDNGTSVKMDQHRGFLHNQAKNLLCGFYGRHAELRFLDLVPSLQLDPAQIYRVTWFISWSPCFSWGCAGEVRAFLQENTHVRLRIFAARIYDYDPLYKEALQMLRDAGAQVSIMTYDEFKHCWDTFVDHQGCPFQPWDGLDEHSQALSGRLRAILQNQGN
MITF act: MITF TRPM1 promoter activation in melanoma cells; SK-MEL-5 TRPM1-promoter luciferase, 24 h; % of positive control, neutral wells = 0; activation, % at 12.5 µM; 0.75% of 300,000 active;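 active = mean activation of at least 80% with every replicate also reaching 80%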;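 also: 0% = neutral control wells and 100% = parthenolide positive control wells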
PHOSPHO1 block: blocks human PHOSPHO1 phosphatase activity | Q8TCT1 | inhibition, % at 13.3 µM | 1.1% of 290,000 active | recombinant PHOSPHO1, absorbance phosphatase assay; in the data active = inhibition above about 60%
APOBEC3G inh: APOBEC3G (human) deaminase inhibition; recombinant A3G, ssDNA deamination FAM/TAMRA fluorescence; inhibition, % at 20 µM; 0.28% of 330,000 active; AID 493012;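 active = inhibition of at least 40% at 20 µM, with no more than 30% in the related APOBEC3A deaminase screen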;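 also: plate controls were DMSO wells with A3G for no effect and wells lacking A3G enzyme for full effect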
Target sequence (Q9HC16 whole entry, looked up): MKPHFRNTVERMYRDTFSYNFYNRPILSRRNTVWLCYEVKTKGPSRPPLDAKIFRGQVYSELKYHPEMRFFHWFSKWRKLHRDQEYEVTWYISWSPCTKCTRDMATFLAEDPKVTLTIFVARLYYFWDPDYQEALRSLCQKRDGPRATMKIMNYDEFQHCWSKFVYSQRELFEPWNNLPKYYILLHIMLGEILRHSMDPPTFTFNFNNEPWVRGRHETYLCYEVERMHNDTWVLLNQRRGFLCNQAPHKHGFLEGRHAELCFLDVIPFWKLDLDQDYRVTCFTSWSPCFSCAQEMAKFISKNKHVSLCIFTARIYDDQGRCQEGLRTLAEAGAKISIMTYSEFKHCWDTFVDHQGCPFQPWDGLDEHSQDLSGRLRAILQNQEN
* = called active by the depositor; ? = inconclusive; . = not tested or not shown.

SMILES | Wnt act | esBAF inh | APOBEC3A inh | MITF act | PHOSPHO1 block | APOBEC3G inh
Cc1cc(C)n2nc(-c3ccc(F)cc3)cc2n1 | 2 | 54* | . | . | . | .
Nc1c(-c2ccc(Cl)cc2)nnn1-c1ccccc1 | 67* | 79* | -3 | . | 4 | -5
COc1ccc(C(=O)c2ccc(OC)cc2O)c(O)c1 | 24 | 50* | 1 | 75 | -6 | 0
C[C@@H]1CN([C@H](C)CO)C(=O)c2cccc(NC(=O)Nc3ccccc3)c2O[C@H]1CN(C)S(=O)(=O)c1ccc(Cl)cc1 | . | 0 | . | . | . | .
O=[N+]([O-])c1ccc(Nc2ccc3ccccc3c2)nc1 | 0 | 96* | -1 | 80 | -14 | 0
O=C(COC(=O)c1ccc(O)cc1)Nc1ccc(S(=O)(=O)N2CCCC2)cc1 | -3 | 4 | 0 | 0 | . | -5
Oc1ccc(/C=C/c2ccc3cccc(O)c3n2)cc1Br | 14 | 77* | -12 | 44 | 36 | -25
Cc1noc(C)c1NC(=O)N[C@@H]1CC[C@H](CC(=O)N2CCN(C)CC2)O[C@H]1CO | . | -2 | . | . | . | .
C[C@@H]1CN([C@@H](C)CO)S(=O)(=O)c2ccc(-c3cncnc3)cc2O[C@@H]1CN(C)C(=O)NC1CCCC1 | . | 0 | . | . | . | .
Cc1nnc(SCC(=O)c2c(N)n(C)c(=O)n(C)c2=O)[nH]c1=O | -1 | 1 | -4 | . | 18 | -8
O=C(Nc1ccc(Cl)cc1)Nc1ccc(Br)cn1 | 2 | ? | -1 | 94* | 27 | -7
CC(=O)n1nc(-c2ccccc2)cc1-c1ccccc1 | 64* | . | -1 | 53 | . | -4
O=C(NC1CCCC1)C(c1ccco1)N(C(=O)c1ccco1)c1ccccc1 (stereo unspecified) | 0 | 3 | -4 | -4 | 46 | -6
COc1ccc(-c2nnc(SCc3ccccc3F)o2)cc1 | . | . | -1 | 62 | -7 | -4
Oc1ccc(Cl)cc1C1=Nc2ccccc2N=C(c2ccco2)C1 | 5 | 26 | -1 | -6 | 9 | 3
Cc1ccc2oc(-c3ccc(NC(=O)CC(C)C)cc3)nc2c1 | 16 | 50* | 1 | 101* | -13 | 0
COc1cc2ccccc2cc1C(=O)NC1CCCCC1 | 24 | 45* | -3 | 74 | . | -9
CCC(C(=O)NCCC(C)C)n1ccc2cc(S(=O)(=O)N3CCCCC3)ccc21 (stereo unspecified) | . | -2 | 1 | -9 | 63* | 5
COc1ccc(-c2nn(-c3ccccc3)cc2N)cc1 | 59* | . | 2 | 50 | 12 | -2
CCOc1ccc2[nH]c(=S)[nH]c2c1 | -4 | -8 | 1 | -12 | 103* | 24
CN1c2ccc(-c3ccccc3F)cc2[C@H]2[C@H](CCN2S(=O)(=O)c2ccccc2F)[C@H]1CO | . | -9 | . | . | . | .
Cc1cc(C)cc(NC(=O)N2CCc3ccccc3C2)c1 | 12 | 45* | -5 | 75 | 1 | -7
Nn1cc(-c2ccccc2)nc1SCC(=O)NCCN1C(=O)CSC1=O | . | 4 | -4 | . | 82* | -6
CCn1cc(/C=C(\NC(=O)c2cc(OC)c(OC)c(OC)c2)C(=O)NCCCN2CCOCC2)c2ccccc21 | 0 | -2 | -8 | 1 | 65* | -4
Cc1nc(NC(=O)CSc2ccc(-c3nc4ccccc4[nH]3)cn2)sc1C | . | . | -5 | 8 | -13 | -8
SMILES | Wnt act | esBAF inh | APOBEC3A inh | MITF act | PHOSPHO1 block | APOBEC3G inh
C[C@@H]1CN([C@@H](C)CO)C(=O)c2cc(C#CC3(O)CCCC3)cnc2O[C@H]1CN(C)S(=O)(=O)c1ccc(F)cc1 | . | -2 | . | . | . | .
O=C(Nc1ccc2c(c1)OCCO2)c1c(F)cccc1F | 21 | -11 | 1 | 102* | 0 | -4
Cc1ccc(SCC2(O)CCN(C(=O)c3ccc(Cl)cc3)CC2)cc1 | . | -8 | 8 | 9 | 62* | 12
COc1cccc(NC(=O)Nc2ccc(Br)cn2)c1 | -4 | 47* | 1 | 106* | 0 | -4
CS(=O)(=O)N(Cc1ccc(Cl)cc1)c1ccc(C(=O)N2CCN(c3ccccc3)CC2)cc1 | . | 7 | 64 | . | 100* | 31
c1ccc(OCCOc2ncnc3ccccc23)cc1 | . | 51* | -1 | ? | -30 | -2
Cc1nc(NC(=O)c2ccccc2)sc1-c1csc(N)n1 | ? | 53* | -2 | -2 | 40 | 15
O=C1c2ccccc2NC(c2ccc(Br)o2)N1O (stereo unspecified) | 44* | 31 | 2 | . | . | 2
C[C@@H]1CN([C@@H](C)CO)C(=O)c2cc(NS(=O)(=O)c3cccs3)ccc2O[C@@H](C)CCCCO[C@@H]1CN(C)CC1CCCCC1 | . | 2 | . | . | . | .
CC(C)NC(=O)N(C)C[C@@H]1Oc2cc(C#C[C@H](C)O)ccc2S(=O)(=O)N([C@H](C)CO)C[C@@H]1C | . | -1 | . | . | . | .
CCN(C[C@H]1[C@H](c2ccccc2)[C@H](CO)N1C(C)=O)C(=O)c1ccccn1 | . | 2 | . | . | . | .
O=C(c1cnccn1)N1C[C@H]2[C@@H](c3ccccc31)[C@@H](CO)N2CC1CCCC1 | . | -5 | . | . | . | .
CN(C)c1ccc(NC(=O)c2cccc(N3C(=O)CCC3=O)c2)cc1 | . | 11 | -5 | 16 | 66* | -7
C[C@H]1CN([C@@H](C)CO)C(=O)Cc2cc(NC(=O)CCN3CCOCC3)ccc2O[C@@H]1CN(C)Cc1ccccc1 | . | 2 | . | . | . | .
C[C@H](CO)N1C[C@H](C)[C@@H](CN(C)Cc2ccccc2)OCCCC[C@H](C)Oc2ccc(NS(C)(=O)=O)cc2C1=O | . | -6 | . | . | . | .
CC1CCCC(NC(=O)COC(=O)CCC(=O)c2cccs2)C1C (stereo unspecified) | -1 | -2 | 0 | -8 | . | 0
C[C@H](O)[C@@H]1CN2CCc3ccc(-c4ccc5c(c4)OCO5)cc3[C@@H]2C[C@@H]1N(C)C(=O)c1ccco1 | -1 | . | . | . | . | .
N#Cc1cccc(NC(=O)CNC(=O)Cc2ccccc2)c1 | -4 | -5 | -2 | -3 | 23 | -8
CCOc1ccccc1NC(=O)CN1C(=O)CSC(C)C1=O (stereo unspecified) | -1 | . | -3 | -6 | 65* | -5
C[C@H]1CCCCO[C@H](CN(C)Cc2ccc3c(c2)OCO3)[C@@H](C)CN([C@@H](C)CO)C(=O)c2cc(NS(C)(=O)=O)ccc2O1 | . | -1 | . | . | . | .
Cc1noc(C(=O)Nc2ccc3c(c2)OCO3)c1Cl | 12 | 51* | -4 | 55 | 14 | -8
C[C@@H]1CN([C@@H](C)CO)C(=O)Cc2cc(NC(=O)CCN3CCOCC3)ccc2O[C@@H]1CN(C)Cc1ccc(-c2ccccc2)cc1 | . | -4 | . | . | . | .
O=C1NC(=O)C(=Cc2ccc(Cl)cc2Cl)S1 | 39* | . | . | 23 | . | .
O=C(Nc1ccc2c(c1)OCO2)Nc1ccccn1 | 55* | . | -1 | 62 | 3 | -5
COc1ccc(NC(=O)Nc2ccc3c(c2)C(=O)N([C@@H](C)CO)C[C@@H](C)[C@@H](CN(C)C(=O)Nc2cccc4ccccc24)OCCCC[C@@H](C)O3)cc1 | . | 0 | . | . | . | .
Cc1ccc(-c2noc(-c3ccccc3C(=O)N3CCCC3)n2)cc1 | . | 38 | -3 | 6 | -14 | -3
Cc1nc(Nc2ccccc2C(F)(F)F)sc1C(=O)N(C)C | 16 | 49* | 7 | 55 | 0 | -3

Screens: PubChem, several laboratories
